Measurements: PubChem BioAssay (NCI)
Compounds without any hit were thinned out: in the full panel of roughly 79,000, 15% have a hit. Values without a mark were called inactive. Activity calls are given as the source filed them. Rule as the data show it: active = growth inhibition above about 70%; inactive = the rest.

Experiment: NCI Yeast Anticancer Drug Screen. Data for the sgs1 strain (AID 173);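 also: 0% = growth of vehicle-only control cultures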
Details: S. cerevisiae sgs1 mutant, at 1.2 µM, active compounds read high
Method in brief: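 Growth of a yeast strain bearing a defined genetic alteration is measured after compound treatment. Inhibition is expressed relative to vehicle-only controls.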
For COc1ccc(N=CN(C)C)c(C)c1, the growth inhibition was -45%. Cc1cc(S(=O)(=O)Nc2nnc3cnc4ccccc4n23)c(S)cc1Cl showed a growth inhibition of -2%. For O=C(Oc1ccc2c(c1)CN(Cc1ccccc1)CO2)c1ccccc1, the growth inhibition was 4%. For CN(C)[C@@H]1C(=O)C(C(N)=O)=C(O)[C@@]2(O)C(=O)C3=C(O)c4c(O)cccc4C[C@H]3C[C@@H]12, the growth inhibition was -7%. Compound O=[N+]([O-])c1ccc2c(c1)/C(=N/N=C1c3ccccc3Cc3ccccc31)c1cc([N+](=O)[O-])cc([N+](=O)[O-])c1-2 has a growth inhibition of 18%. With Cc1nc2c(Br)cc(Br)cc2c(=O)n1-c1ccccc1NC1OCC(O)C(O)C1O (stereo unspecified) the growth inhibition was 2%.

Same assay, conditions: S. cerevisiae sgs1 mutant, at 3.7 µM, active compounds read high
For O=C1/C(=C/c2ccccc2)CCCC1CN1CCCCC1 (stereo unspecified), the growth inhibition was 42%. In the case of C#CCN(Cc1ccc2nc(N)[nH]c(=O)c2c1)c1ccc(C(=O)NC(CCC(=O)O)C(=O)O)cc1 (stereo unspecified), the growth inhibition was 35%. For CCOC1(c2cccc([N+](=O)[O-])c2)c2ccccc2Oc2ccccc21, the growth inhibition was 1%. With O=C(O)CNC(=S)Nc1ccccc1 the growth inhibition was -51%. With N/C(=N/N=C/c1cc(Br)cc(Br)c1O)NO the growth inhibition was -28%. For C[Si](C)(C)/C=C/CCNC(C#N)c1ccccc1 (stereo unspecified), the growth inhibition was -15%. For CC1=C(C(=O)NCc2ccccc2)C(c2ccccc2)C(C(=O)NCc2ccccc2)=C(C)N1, the growth inhibition was -2%. With CCOC(=O)C(Br)C(Br)c1ccccc1Cl (stereo unspecified) the growth inhibition was 34%. In the case of CCOC(=O)C1=C(C)NC(C)=C(C(=O)OCCNC(=O)c2ccc(N=[N+]=[N-])cc2)C1c1ccccc1C(F)(F)F (stereo unspecified), the growth inhibition was -2%. Cc1cc(C)c(NC(=S)NC(=O)c2ccccc2)cc1C showed a growth inhibition of -54%. For CNCCCNc1c2ccccc2nc2cccc([N+](=O)[O-])c12, the growth inhibition was 84% (active). Work on COc1c(O)c(C=O)c(Br)c(C=O)c1O yielded a growth inhibition of 3%. In the case of Cc1c(C)c(C)c(CSC(=N)N)c(C)c1C, the growth inhibition was -34%. O=C(CSC(=S)N1CCCCC1)Nc1nc2c(s1)CCCC2 gave a growth inhibition of 20%. In the case of CNC(=O)OCc1c(COC(=O)NC)c(-c2ccc(Cl)cc2)n2c1CCC2, the growth inhibition was -28%. Compound CC(=O)OC1CC2C(C)(C)C(=O)C=C[C@]2(C)C2CCC3(C)C(=CCC3[C@H](CO)C[C@H](O)C(=O)C(C)(C)O)[C@]12C (stereo partly specified) has a growth inhibition of -5%. With CCCCCCOC(=O)NCCOC(=O)Nc1ccccc1 the growth inhibition was 2%. With C[C](C)(C)[Ge]([O][Ge]([c]1ccccc1)[c]1ccccc1)([O][Ge]([c]1ccccc1)[c]1ccccc1)[C](C)(C)C the growth inhibition was 27%. With CCc1c(Cl)c(C)cc(O)c1Cl the growth inhibition was -4%. For Cc1nc(Nc2ccccc2[N+](=O)[O-])sc1C(=O)CC(=O)C(=O)Nc1c(C(C)C)cccc1C(C)C, the growth inhibition was 4%. With O=[N+]([O-])c1cccc2nc3ccccc3c(NCCCn3ccnc3[N+](=O)[O-])c12 the growth inhibition was 74% (active). CCCCCCC(O)CNCc1ccnc2ccc(OC)cc12 (stereo unspecified) showed a growth inhibition of 12%. Compound Cc1c2cccc(Sc3ccccc3)c2c2c3c(cccc13)[S+](c1ccccc1)C2 (stereo unspecified) has a growth inhibition of 40%. For C=C1CCC(O)C/C1=C/C=C1\CCCC2(C)C1CCC2C(C)CCCC(C)C (stereo unspecified), the growth inhibition was -6%. NC1=NNC2(C(N)=N1)c1ccccc1-c1ccccc12 gave a growth inhibition of 17%. Work on COc1cc2cc3c4cc(OC)c(OC)cc4cc[n+]3c(C)c2cc1OC yielded a growth inhibition of -17%. With COC(=O)NC1C(C)OC(OC2C/C=C(/C)C3C=CC4C(OC5CC(OC6CC(O)C(OC7CC(O)C(OC)C(C)O7)C(C)O6)C(O)C(C)O5)C(C)CC(C)C4C3(C)/C(O)=C3\C(=O)OC4(CC(C)C(CO)=CC4/C=C\2C)C3=O)CC1(C)[N+](=O)[O-] (stereo unspecified) the growth inhibition was -8%. Compound O=C1CSC(c2cccc(Cl)c2)N1c1ccc(-c2ccc(-n3c(-c4ccccc4)nc4ccccc4c3=O)cc2)cc1 (stereo unspecified) has a growth inhibition of 2%. CCOC(=O)C(C(=O)OCC)=P(c1ccccc1)(c1ccccc1)c1ccccc1 showed a growth inhibition of 0%. Work on COc1ccc(N=CN(C)C)c(C)c1 yielded a growth inhibition of -40%. Compound Cc1cc(S(=O)(=O)Nc2nnc3cnc4ccccc4n23)c(S)cc1Cl has a growth inhibition of 1%. With O=C(Oc1ccc2c(c1)CN(Cc1ccccc1)CO2)c1ccccc1 the growth inhibition was 9%. Work on CN(C)[C@@H]1C(=O)C(C(N)=O)=C(O)[C@@]2(O)C(=O)C3=C(O)c4c(O)cccc4C[C@H]3C[C@@H]12 yielded a growth inhibition of -9%. For O=[N+]([O-])c1ccc2c(c1)/C(=N/N=C1c3ccccc3Cc3ccccc31)c1cc([N+](=O)[O-])cc([N+](=O)[O-])c1-2, the growth inhibition was 64%. In the case of Cc1nc2c(Br)cc(Br)cc2c(=O)n1-c1ccccc1NC1OCC(O)C(O)C1O (stereo unspecified), the growth inhibition was 5%.
